Source: PubChem BioAssay (The Scripps Research Institute Molecular Screening Center)
MITF inh – blocks human microphthalmia-associated transcription factor; AlphaScreen MITF homodimerization, bead proximity signal; inhibition, % at 2.6 µM; 650,000 compounds, 0.91% hits; AID 1259374; in the data active = inhibition above about 50%
FBW7 activator – activators of human E3 ligase FBW7; Q969H0; AlphaScreen FBW7–phospho-cyclin E peptide binding, activator screen; normalized activity (activation), % at 26.1 µM; 650,000 compounds, 0.13% hits; in the data active = normalized activity above about 1.9%;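 also: purified mutant Fbw7 with reduced substrate affinity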
Target sequence (Q969H0 whole entry, looked up): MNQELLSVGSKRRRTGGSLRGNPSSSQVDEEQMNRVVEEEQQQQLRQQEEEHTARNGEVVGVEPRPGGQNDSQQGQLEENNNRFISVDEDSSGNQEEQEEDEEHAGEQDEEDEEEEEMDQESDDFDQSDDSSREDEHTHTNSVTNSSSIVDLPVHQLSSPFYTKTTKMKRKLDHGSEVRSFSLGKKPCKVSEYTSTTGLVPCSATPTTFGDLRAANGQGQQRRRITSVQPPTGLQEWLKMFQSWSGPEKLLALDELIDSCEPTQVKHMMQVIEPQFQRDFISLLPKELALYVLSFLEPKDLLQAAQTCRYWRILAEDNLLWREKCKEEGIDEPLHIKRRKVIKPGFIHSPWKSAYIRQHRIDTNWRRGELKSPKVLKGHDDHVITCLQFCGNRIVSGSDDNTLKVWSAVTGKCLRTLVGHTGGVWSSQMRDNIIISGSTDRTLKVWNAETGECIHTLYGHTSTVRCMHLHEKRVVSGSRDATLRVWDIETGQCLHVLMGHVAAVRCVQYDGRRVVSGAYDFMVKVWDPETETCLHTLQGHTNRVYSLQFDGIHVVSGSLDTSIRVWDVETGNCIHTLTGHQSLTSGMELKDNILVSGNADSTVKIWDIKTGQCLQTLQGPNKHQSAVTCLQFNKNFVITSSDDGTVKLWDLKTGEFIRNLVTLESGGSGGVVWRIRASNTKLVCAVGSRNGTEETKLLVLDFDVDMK
GPR151 ag – human GPR151 activation; Q8TDV0; PathHunter beta-arrestin GPR151 cells, luminescence; activation, % at 11.2 µM; 650,000 compounds, 1% hits; AID 1508602; in the data active = activation above about 4.9%
TEAD-YAP inh – TEAD-YAP interaction inhibition; HEK-TIYL cells, TEAD-Gal4/YAP UAS-luciferase luminescence; inhibition, % at 9.12 µM; 640,000 compounds, 1.4% hits; AID 1259422; in the data active = inhibition above about 32%
A number is an active result; 0 = inactive; ! = a repeat was not active. Most compounds without a hit are left out; they make up all but 3.5% or so of the library.

SMILES	MITF inh	FBW7 activator	GPR151 ag	TEAD-YAP inh
CC(=O)c1ccc(N=Nc2c(C)[nH][nH]c2=O)cc1	0	0	0	0
C/C(=N\NC(=O)c1cnccn1)c1cccs1	0	0	0	0
COc1ccccc1N1CCN(c2ccc(-c3ccccc3)nn2)CC1	0	0	0	88
N=C1c2ccccc2CN1c1ccc(Cl)c(S(=O)(=O)N2CCOCC2)c1	0	0	0	0
CCc1ccc(-c2cc(C(=O)N3CCCCC3)c3ccccc3n2)cc1	0	0	0	0
CCOc1cc(C#N)c(NC(=O)c2ccco2)cc1OCC	0	0	0	52
COc1ccc(-n2ncc3c(N4CCOCC4)ncnc32)cc1	0	0	0	91
CN(C)c1ccc(Nc2nc(N3CCOCC3)c3ccccc3n2)cc1	0	0	0	42
COc1ccccc1-c1c(NC(=O)c2cccs2)n(C)c2ccccc2c1=O	0	0	0	0
OCC1CCCN1c1nccc(NCCc2ccc(O)cc2)n1 (centres undefined)	0	0	0	0
CCOc1cc(C2Nc3ccc(C(=O)c4ccccc4)cc3NC3=C2C(=O)CCC3)ccc1O (centres undefined)	0	0	0	64
CCCNc1nc(N2CCc3ccccc3C2)nc2c1ncn2-c1ccsc1	0	0	0	0
CCN1CCN(C(c2cccs2)c2ccc3cccnc3c2O)CC1 (centres undefined)	0	0	0	87.6
O=C(N/N=C/c1cc([N+](=O)[O-])cc([N+](=O)[O-])c1O)c1ccncc1	0	0	0	0
CCc1cc2c(=O)c(-c3ccc4c(c3)OCCCO4)coc2cc1OC(C)C(=O)OC (centres undefined)	0	0	0	0
O=C(COc1ccc(Cl)cc1Cl)Nc1cccc(O)c1	0	0	0	71.5
Cc1ccsc1CNCc1cccnc1	0	0	0	0
NS(=O)(=O)c1ccc(CCNC(=O)CSc2nc3ccccc3c(=O)n2Cc2ccc3c(c2)OCO3)cc1	0	0	0	0
Cc1nc2ccccc2n1CC1CCN(S(=O)(=O)/C=C/c2ccccc2)CC1	0	0	0	33
COC(=O)C1=C(C)N=c2s/c(=C/c3ccco3)c(=O)n2C1c1ccc(OC(C)=O)cc1 (centres undefined)	0	0	0	0
CCOC(=O)C1(Nc2ccccc2)Sc2cc(C)ccc2NC1=O (centres undefined)	0	0	0	63
CCN1/C(=C/c2ccc3ccc(C)cc3[n+]2CC)Sc2cc(OC)ccc21	0	0	0	87
c1ccc(Nc2ncnc3nc(-c4ccc(N5CCOCC5)nc4)[nH]c23)cc1	0	0	0	54
CCCC(=O)Nc1ccccc1-c1nc2cc3ccccc3cc2[nH]c1=O	0	0	0	55
COc1cc(Br)c(/C=C2\C(=O)N(c3ccccc3)N=C2C)cc1OC	0	0	0	0
SMILES	MITF inh	FBW7 activator	GPR151 ag	TEAD-YAP inh
N#CC1=C(N)N(c2sc3c(c2C#N)CCCCC3)C2=C(C(=O)CCC2)C1c1cccs1 (centres undefined)	0	0	0	53
COC(=O)Cc1c(C)c2ccc(OCC(=O)OC(C)(C)C)c(C)c2oc1=O	0	0	0	0
CC(=O)N1CCc2c(sc(NC(=O)c3ccc(Br)cc3)c2C#N)C1	0	0	0	41
N#Cc1c(NC(=O)c2cnn3c(C(F)(F)F)cc(-c4ccco4)nc23)sc2c1CCCC2	0	0	0	0
COc1cc(C2C=C(c3ccc(Cl)cc3)Nc3nnnn32)cc(OC)c1OC (centres undefined)	0	0	0	55
CCCCC(=O)NC(c1ccc(C)cc1)c1ccc2cccnc2c1O (centres undefined)	0	0	0	85
Cc1nn2c(=O)/c(=C\c3ccccn3)sc2nc1=O	70	0	0	0
Cc1ccc(-n2ncc3c(N4CCOCC4)ncnc32)cc1C	0	0	0	79
Cc1nn(C)c(C)c1-c1nc(Nc2ccccc2)c2ncn(-c3ccsc3)c2n1	0	0	0	0
COc1ccc(/C=C2\C(=O)N(c3nc(-c4ccc(Cl)cc4)cs3)N=C2c2ccccc2)cc1OC	0	0	0	0
Cc1ccc2nc(NC(=S)NC(=O)c3ccco3)sc2c1	0	0	0	0
C=CCn1c(-c2ccc(Cl)cc2)csc1=Nc1ccc(S(=O)(=O)Nc2nc(C)cc(C)n2)cc1	0	0	0	0
O=C(Cn1nc(-c2ccccc2)ccc1=O)NCCN1CCN(c2ccccc2F)CC1	0	0	0	0
Cc1cccc(OCc2nc3ccc(-c4ccnc(N)n4)cc3[nH]2)c1	0	0	0	57
CCC(C)(C)NC(=O)C(c1ccccc1F)N(Cc1cccnc1)C(=O)c1csnn1 (centres undefined)	0	0	0	0
OC(c1ccccc1)c1ccccn1 (centres undefined)	0	0	0	0
COc1ccccc1NC(=O)Cn1cc(C(C)=O)c2ccccc21	0	0	0	37
COc1cc(Nc2nc(Nc3ccccc3)c3ncn(-c4ccsc4)c3n2)cc(OC)c1OC	0	0	0	0
NCC(=O)N1CC(C(=O)Nc2nc3ccc(-c4cn[nH]c4)cc3s2)C(c2ccccc2)C1 (centres undefined)	0	0	0	0
Cc1ccc2c(C)nc(N3CCCC(NCC4COc5ccccc5O4)CC3)nc2c1 (centres undefined)	0	1.9	0	0
OC1CCN(c2ncn(-c3ccc(Nc4nccc(-c5cc(F)cc(N6CCOCC6)c5)n4)cc3)n2)CC1	0	0	0	91
COc1ccc(C(=O)Nn2c(SCc3c(F)cccc3Cl)nc3ccccc3c2=O)cc1	0	0	0	78.9
COc1cc(Nc2cccc(C(=O)NCCc3ccc(O)cc3)n2)cc(OC)c1OC	0	0	0	35
COC(=O)c1cnc(Nc2cc(Cl)ccc2OC)c2ccccc12	0	0	0	0
O=C(NCc1cccnc1)c1ccc2nc(NC3CCC(O)CC3)sc2c1 (centres undefined)	0	0	0	0
SMILES	MITF inh	FBW7 activator	GPR151 ag	TEAD-YAP inh
Cc1cccc(C(=O)NC(C)C)c1[N+](=O)[O-]	0	0	0	0
Cn1cc(-c2ccc3cnc(Nc4ccc(-n5cnc(-c6ccncc6)n5)cc4)nc3c2)cn1	0	0	0	45.3
COc1cccc2cc(-c3csc(N)n3)c(=O)oc12	0	0	0	49
N=C(N)c1ccc(OCCCCCOc2ccc(C(=N)N)cc2)cc1	0	0	0	44!
OCC1CCCN1c1cc(NCCc2ccc(O)cc2)ncn1 (centres undefined)	0	0	0	48
CC(C)CNC(=O)c1cc(-c2ccc(O)cc2)on1	0	0	0	39
COc1ccc(/C=N/NC(=O)COc2cc(C)ccc2C(C)C)cc1O	0	0	0	63
CCOC(=O)C(=N/O)/C(C)=N/NC(=O)c1cc(OC)c(OC)c(OC)c1	0	0	0	41
COc1ccc(NC2=CC(=O)CC(c3ccccc3)C2)c(OC)c1 (centres undefined)	0	0	0	48
COC(=O)/C=C/CSc1nnc(-c2ccc(Cl)cc2Cl)o1	0	0	0	91
COc1ccc(C2=CC(c3cccc(C)c3)n3ncnc3N2)cc1 (centres undefined)	0	0	0	46
CN(C)CCC(=O)N1c2ccccc2Sc2ccc(Cl)cc21	0	0	0	0
O=S(=O)(c1ccc(-c2csc(=Nc3ccc(F)cc3)n2CCO)cc1)N1CCCC1	0	0	0	47
CC1(C)CC(=O)C(C=Nc2cccc([N+](=O)[O-])c2)=C(O)C1	0	0	0	0
O=C(CSc1ncnc2c1nnn2Cc1ccccc1)NCc1ccccc1Cl	0	0	0	0
COc1ccc(N2CCN(C(=O)CN(c3cccc(C)c3C)S(C)(=O)=O)CC2)cc1	0	0	0	0
